About 8,600 (12%) of roughly 69,000 compounds showed an effect of 50% or more. Shown is part of a subset that was picked to be rich in strong results.
System: Plasmodium berghei
Experiment: Screen against P. berghei liver stage (PbLuc), transformed with Luciferase, at 10uM
Type: functional, HepG2
Conditions: tested at 10 uM

Compound	INHIBITION [%]
Cc1ccc(-c2cnnc(N3CCCC3c3nccs3)n2)o1 (configuration not stated)	12.6
CCN(CCN(C)C)c1nc(CCN)nc2sc(C)c(C)c12	71
COc1cc2c(cc1C(=O)N1CCCCC1c1ccccn1)CCC2 (configuration not stated)	11.6
CCC(C(=O)N(C)Cc1cc(C2CC2)[nH]n1)n1cccn1 (configuration not stated)	-33.5
CN(C)[C@@H]1CCN(C(=O)Cc2cccs2)[C@H]1Cc1cnn(C)c1	-16.7
Cc1n[nH]c(C2CN(Cc3nnc(C4CC4)n3C)CCO2)n1 (configuration not stated)	33.7
CCn1ccc2ccc(CN3CCCC3c3nc(C(C)C)no3)cc21 (configuration not stated)	61.2
Cc1cc(C)c2nc(C)c(C(=O)N3CCC(CCN(C)C)CC3)cc2c1	36.8
O=C1C[C@H]2[C@H](CCN2C(=O)c2cc[nH]n2)N1Cc1cccnc1	40.8
Cc1ccccc1-n1cnc(Cl)c1C(=O)O	24.4
Cc1cc(C(=O)N2CCCC3(COCCN(CCN(C)C)C3)C2)no1 (configuration not stated)	56.1
Cc1cc(N)nc(SC2CCN(c3ccccc3F)C2=O)n1 (configuration not stated)	56.5
COCc1ccc(C(=O)N2CCCN(Cc3ccc(F)cc3)CC2)s1	14.3
CC(C)c1[nH]c2ncccc2c1CN1CCOCC1	-21.6
Cc1cc(C(F)(F)F)nc(C2COCCN2S(C)(=O)=O)n1 (configuration not stated)	33.65
Cc1nc(CN(Cc2ccccc2F)C2CCC2)no1	-16.6
CN(Cc1cccnc1)C[C@H]1OC[C@@H]2CCN(C(=O)C3CC3)C[C@@H]21	54.8
Cc1nnc(NC(=O)c2c3c(nn2C2CCS(=O)(=O)C2)CCC3)s1 (configuration not stated)	-90.8
Cc1ncsc1-c1nnc(C2CCN(CC3CCCCC3)CC2)o1	-18.4
COc1ccc(CN2CCn3cc(CNC(=O)CC4CC4)nc3C2)cc1	40.4
O=C(NCCc1nccs1)[C@H](c1ccccc1)n1cnnn1	-20.8
COCc1cccc(C(=O)N2CCCC2)c1	1.98

Compound	INHIBITION [%]
CCc1nc(NC(=O)Cc2csc(-c3nnc[nH]3)n2)sc1C	55.4
CC(=O)N1Cc2ccccc2CC1C(=O)Nc1ccc(C)cn1 (configuration not stated)	32.7
CCNC(=O)C1CCCN(c2ccc3ccc(F)cc3n2)C1 (configuration not stated)	20.8
CCCN(CC(=O)N1CCNCC1)C(=O)c1cccc(Cl)c1	13.5
CCc1nc(N)nc(N2CCCC3(CCN(C)CC3)CC2)c1C	-56.2
CN(C)C(=O)C1(c2cnccn2)CCCN1C(=O)Cc1ccccc1 (configuration not stated)	28.475
Cc1cccnc1CN1CCN(C(=O)c2ccn(C(C)(C)C)c2)CC1	45
O=C(C1CC1)N1CCC2(CCN(Cc3cccc(F)c3)CC2)CC1	-13.4
COCC(=O)N1CCC(c2nc3ccc(-c4ccncc4)cn3n2)CC1	53.4
O=C(N1CCCC1)C12CC(CN1Cc1nccs1)C2	-2.03
Cn1ncc2c1NC(=O)CC2c1cccs1 (configuration not stated)	-3.77
C[C@H]1CN(C(=O)N(C)C)C[C@@]12CCN(c1ccsc1)C2=O	36.9
CCOCC1c2c(ncn2C)CCN1C(=O)c1cscn1 (configuration not stated)	60.2
O=C(NC1CC2(CCN(CCO)CC2)c2ccccc21)c1ccncc1 (configuration not stated)	49.7
COc1ncc(-c2ccc(C(N)=O)cc2)c(OC)n1	9.41
Cc1cccc(NCc2nc(C)ccc2O)c1	24.8
CCOc1ncccc1NC(=O)NC1CCCN(c2ncccn2)C1 (configuration not stated)	30.8
Cc1cccc2cc(CO)c(N3Cc4cnc(C(C)(C)C)nc4C3)nc12	91.2
O=C(NC1CC1)[C@H]1CN(Cc2ccc3c(c2)OCO3)C[C@H]2OCC[C@@H]12	-23.3
CCC(C)C(=O)NCc1cccc(N2CCCCC2=O)c1 (configuration not stated)	11.6
Nc1ccc(C(=O)N2C[C@H]3CC[C@@H](C2)N(Cc2ccccc2)C3)cn1	-20.8
Cc1nn(C)c(C)c1C(=O)NCc1ccnc(OCC(F)(F)F)c1	13.765

Compound	INHIBITION [%]
CCNC(=O)NC(c1ccc(C)cc1)c1cccc(S(C)(=O)=O)c1 (configuration not stated)	31.7
COc1ncc(C(=O)N2CCC3(CC2)C(=O)Nc2ccccc23)cn1	12
CCN(CC)C(=O)c1ccc(CNc2ncc(C#N)cc2Cl)cc1	-22.8
Cc1noc(-c2ccnc(N3CCC(CN4CCOCC4)CC3)c2)n1	69.4
CN1CCOC(CNCCCOc2ccc(C#N)cc2)C1 (configuration not stated)	-89.9
Cc1ccc(NCc2cn3c(n2)CN(Cc2ccoc2)CC3)nn1	26.5
COc1ccc(C(=O)N2CC(=O)N(C3CCC3)CC(O)C2)c(OC)c1 (configuration not stated)	13.9
CN(C)CCNC(=O)c1ccc(OC2CCN(CC3CC3)CC2)c(Cl)c1	-73.6
CCc1nnc(CNC(=O)CCC2CCCCN2C)s1 (configuration not stated)	6.72
Fc1cccc(-c2nnn3c2COC(CNc2ncccn2)C3)c1 (configuration not stated)	54.4
Cc1ccc([C@@H]2CN(S(=O)(=O)c3ccccc3)C[C@H]2N(C)C)cc1	0.818
c1csc(-c2noc(CNC3CCc4ncnn4C3)n2)c1 (configuration not stated)	0.65
CN(CC1CCN(CCO)CC1)CC(O)c1ccc(F)cc1 (configuration not stated)	34.1
CC(=O)N1CCC(c2nc3ccc(NC4CCC4)cn3n2)CC1	9.51
CCC(=O)N1CC[C@H]2[C@H](C[C@@H](CN3CCCC3)N2c2nccs2)C1	-0.284
CC(C)(C)NC(=O)C1CCCCN1Cc1nccn1CC(F)(F)F (configuration not stated)	46.6
Cc1nn(C)c(C)c1CCC(=O)NCC1(C(N)=O)CCOCC1	26.4
O=S(=O)(CC1CCOCC1)NCc1ccnc(O)c1	2.82
O=C(C1CCCO1)N1CCc2ncnc(NC3CCC3)c2CC1 (configuration not stated)	-29.5
Cc1cc(CN(C)C2CCCN(Cc3noc(C)n3)C2)no1 (configuration not stated)	-14.7
Oc1ccc(-c2c(-c3ccccc3)ncn2C[C@H]2CCCN2)cc1	-9.17
Cc1cnn(C2CN(CCCOc3ccc(C#N)cc3)C2)c1	49

Compound	INHIBITION [%]
Cc1cc(C(F)(F)F)nn1CCNC(=O)C(C)n1ccnc1C(C)C (configuration not stated)	85.5
Cc1cccc(CN2Cc3ncn(C)c3C(COCC(=O)N(C)C)C2)n1 (configuration not stated)	-10.3
COc1ccc(CNCC2CCN(c3ccccc3OC)C2)cc1O (configuration not stated)	-29.1
O=C1NCC2=Nc3ccccc3NC(c3ccccc3)C12 (configuration not stated)	7.92
O=C(C1CCCc2[nH]ncc21)N1CCCCCC1 (configuration not stated)	46.6
Cc1cccc(CNC(=O)NCC2CCN(Cc3ncc[nH]3)C2)c1 (configuration not stated)	4.68
CCc1noc(C(C)N2CCN(S(=O)(=O)N3CCCC3)CC2)n1 (configuration not stated)	-11.4
Cc1ccc(OCC(C)NS(C)(=O)=O)cc1 (configuration not stated)	-1.7
Cc1nc[nH]c1CN1C[C@H]2CC[C@@H](C1)N(C(=O)c1cnn(C)c1)C2	10.7
Cn1cc(C2COC3(CCN(C(=O)c4cnccn4)CC3)C2)cn1 (configuration not stated)	39.2
CC(NC(=O)c1ccc(F)cc1F)c1cnn(C)c1 (configuration not stated)	33.3
CNc1cc(C(=O)N2CCOC(C(=O)NC3CCCC3)C2)ccn1 (configuration not stated)	-23.4
FC1(F)CCN(Cc2ccccn2)CC12CCN(c1cccnc1)C2 (configuration not stated)	85.9
CC(=O)N1CCCC1c1ccc(-c2c(C)noc2C)cn1 (configuration not stated)	25.6
COC(=O)N1CCC(Oc2ccc(C(=O)NCCN(C)C)cc2Cl)CC1	-56.4
CC1CCN(c2ncc(-c3ccccc3F)c(-c3nccn3C)n2)CC1	72.05
CC(C)N1CCC(Cc2cncc(-c3cccc(C(=O)O)c3)n2)C1 (configuration not stated)	-62.3
COC(=O)c1cccc(NCC(=O)NC(N)=O)c1	-5.92
Fc1ccc(CN2CCCn3nnc(COCC4CC4)c3C2)cc1	46.6
CCn1cnnc1CCNS(=O)(=O)N1CCCC1c1ccco1 (configuration not stated)	27.7
O=C(C1CCOCC1)N1C[C@H]2CCC[C@@]2(COCc2ccccn2)C1	53
CCCNC(=O)c1cc2c(s1)CCN2C(=O)c1ccccc1	-27

Compound	INHIBITION [%]
CCC1(CO)CCCN(c2ncccc2C#N)C1 (configuration not stated)	5.14
Cc1ccc(=O)n(CC2(O)CCN(Cc3cnn(C)c3)CC2)n1	-3.31
CS(=O)(=O)N1CC2(CCN(C3CCCCC3)C2)Cc2ccccc21 (configuration not stated)	40.8
COc1ccc2c(c1)OCC(CNC1CCc3nc(C)nn3C1)=C2 (configuration not stated)	85.2
O=C(c1cccc(-n2cccn2)c1)N1CCCOC(Cn2cccn2)C1 (configuration not stated)	0.891
Cc1ccc(-c2nnc(C(C)N3CCc4cncnc4C3)o2)cc1 (configuration not stated)	22.1
CS(=O)(=O)N1CC2(CCN(CC3CC3)C2)Cc2ccccc21 (configuration not stated)	21.7
COc1ccc(C)cc1NC(=O)c1coc(C)n1	60.9
NC(=O)CN1CCC(c2cc(C(F)(F)F)n3ccnc3n2)CC1	30.8
CO[C@H]1CN(Cc2cccc(C#N)c2)[C@@H]2COC[C@H]12	34.1
Cc1cnn(C2CCCN(C(=O)Cc3c(C)nn(C)c3C)C2)c1 (configuration not stated)	53.9
c1cnc(N2CCCC3(CCN(CC4CCOC4)CC3)C2)nc1 (configuration not stated)	-19.1
Cc1cc2[nH]cc(C(=O)N3CCCCC3c3ccc(F)cc3)c(=O)n2n1 (configuration not stated)	17.8
CN1CCCN(C(=O)c2nc3c(n2C)CCN(c2ncccn2)C3)CC1	55.6
COc1cc(C(=O)NC(CC(=O)O)c2cccs2)cc(Cl)c1OC (configuration not stated)	18.6
O=c1[nH]c(-c2ccccc2)nc2c1CCN(S(=O)(=O)N1CCCC1)C2	9
Cc1cncc(C(=O)N2C[C@@H](C(=O)O)[C@H](C(C)C)C2)c1	72.2
COCCN1C(=O)[C@@H]2CC[C@H]1CN(S(=O)(=O)c1ccc(OC)cc1)C2	1.56
CN(C)CCN(Cc1ccccn1)C(=O)Nc1cccc(F)c1	18.9

From ChEMBL document CHEMBL4513216, “Probing the Open Global Health Chemical Diversity Library for Multistage-Active Starting Points for Next-Generation Antimalarials” (ACS Infect Dis, 2020)
